Reference: PubChem BioAssay AID1159580 (chemical genetic matrix, 2015)
Where “and” joins values, the source holds several entries; their conditions need not be identical. Equal values may be shown once. The whole screen tested about 5,500 compounds, of which about 2,000 (36%) were called active. Not shown: some 18% with an inconclusive outcome. Rule as the data show it: active = normalized growth mostly below about 0.91 (no sharp cut-off); inconclusive = no clear call, values can overlap the other calls; inactive = mostly above about 0.92. This is one part of the list.

Experiment: chemical genetic growth profiling, strain panel (AID 1159580);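 also: tested at 20 µM; growth read once vehicle control cultures reached saturation at 30 °C; 1 = growth at the plate median or of vehicle wells; lower values mean less growth of the strain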
Conditions: S. cerevisiae deletion strains, growth OD

Measured: normalized growth

c1ccc(CC2=NCCN2)cc1
inactive: locus YAL013W, strain DEP1, stronger effect = lower value 1.01 | locus YAL021C, strain ccr4, stronger effect = lower value 1.01 | locus YAL026C, strain drs2, stronger effect = lower value 1.03 | locus YAL030W, strain snc1, stronger effect = lower value 1.01 | locus YBL061C, strain skt5, stronger effect = lower value 1.01 | locus YBR009C, strain hhf1, stronger effect = lower value 0.998 | locus YBR021W, strain FUR4, stronger effect = lower value 0.861 | locus YBR023C, strain chs3, stronger effect = lower value 1.01 | locus YBR171W, strain sec66, stronger effect = lower value 1.03 | locus YBR229C, strain ROT2, stronger effect = lower value 0.983 | locus YBR231C, strain swc5, stronger effect = lower value 1.01 | locus YBR279W, strain paf1, stronger effect = lower value 1.01 | locus YCL011C, strain gbp2, stronger effect = lower value 1.02 | locus YCL016C, strain dcc1, stronger effect = lower value 1 | locus YCL061C, strain MRC1, stronger effect = lower value 1.02 | locus YCL069W, strain vba3, stronger effect = lower value 1.03 | locus YCR088W, strain abp1, stronger effect = lower value 1.01 | locus YDL005C, strain med2, stronger effect = lower value 1.02 | locus YDL035C, strain GPR1, stronger effect = lower value 0.963 | locus YDL040C, strain nat1, stronger effect = lower value 1 | locus YDL074C, strain BRE1, stronger effect = lower value 1 | locus YDL101C, strain DUN1, stronger effect = lower value 0.987 | locus YDL134C, strain PPH21, stronger effect = lower value 0.99 | locus YDL192W, strain arf1, stronger effect = lower value 0.952 | locus YDR001C, strain nth1, stronger effect = lower value 1.01 | locus YDR069C, strain doa4, stronger effect = lower value 1 | locus YDR137W, strain rgp1, stronger effect = lower value 1.03 | locus YDR150W, strain NUM1, stronger effect = lower value 0.983 | locus YDR159W, strain sac3, stronger effect = lower value 0.977 | locus YDR162C, strain NBP2, stronger effect = lower value 0.967 | locus YDR195W, strain ref2 1.02 | locus YDR297W, strain sur2, stronger effect = lower value 1.01 | locus YDR334W, strain swr1, stronger effect = lower value 1.02 | locus YDR335W, strain msn5, stronger effect = lower value 1 | locus YDR392W, strain spt3, stronger effect = lower value 0.933 | locus YEL003W, strain gim4, stronger effect = lower value 1.01 | locus YEL037C, strain rad23, stronger effect = lower value 1.02 | locus YEL061C, strain CIN8 (second series), stronger effect = lower value 1.01 | locus YEL061C, strain CIN8, stronger effect = lower value 0.987 | locus YER015W, strain faa2, stronger effect = lower value 1.01 | locus YER016W, strain bim1, stronger effect = lower value 1.04 | locus YER110C, stronger effect = lower value 0.929 | locus YER111C, strain swi4, stronger effect = lower value 1.02 | locus YER155C, strain BEM2 (second series), stronger effect = lower value 1.02 | locus YER167W, strain BCK2, stronger effect = lower value 0.939 | locus YFR010W, strain ubp6, stronger effect = lower value 1.01 | locus YGL086W, strain mad1, stronger effect = lower value 0.955 | locus YGL167C, strain pmr1, stronger effect = lower value 1.02 | locus YGL173C, strain kem1, stronger effect = lower value 0.998 | locus YGL227W, strain vid30, stronger effect = lower value 1.03 | locus YGL240W, strain doc1, stronger effect = lower value 0.97 | locus YGL248W, strain PDE1, stronger effect = lower value 0.996 | locus YGL253W, strain hxk2, stronger effect = lower value 1.01 | locus YGR078C, strain PAC10, stronger effect = lower value 0.988 | locus YGR135W, strain pre9, stronger effect = lower value 0.937 | locus YGR229C, strain SMI1, stronger effect = lower value 1.01 | locus YGR252W, strain gcn5, stronger effect = lower value 0.898 | locus YHR013C, strain ard1, stronger effect = lower value 1.02 | locus YHR027C, strain rpn1, stronger effect = lower value 1.02 | locus YHR030C, strain SLT2, stronger effect = lower value 0.976 and 0.967 | locus YHR079C, strain IRE1, stronger effect = lower value 0.961 | locus YHR129C, strain ARP1, stronger effect = lower value 0.958 | locus YHR142W, strain chs7, stronger effect = lower value 1.02 | locus YIL066C, strain RNR3, stronger effect = lower value 0.987 | locus YIL073C, strain SPO22, stronger effect = lower value 1.01 | locus YJL092W, strain hpr5, stronger effect = lower value 1.01 | locus YJL095W, strain BCK1 (second series), stronger effect = lower value 1.01 | locus YJL095W, strain BCK1, stronger effect = lower value 1.01 and 0.968 | locus YJL115W, strain asf1, stronger effect = lower value 1.02 | locus YJL129C, strain trk1, stronger effect = lower value 1.03 | locus YJL134W, strain LCB3, stronger effect = lower value 0.969 | locus YJL154C, strain vps35, stronger effect = lower value 1.01 | locus YJL164C, strain tpk1, stronger effect = lower value 1.02 | locus YJL166W, strain qcr8, stronger effect = lower value 1.03 | locus YJL187C, strain SWE1 (second series), stronger effect = lower value 0.988 | locus YJL187C, strain SWE1, stronger effect = lower value 1.02 | locus YJR043C, strain POL32, stronger effect = lower value 0.939 | locus YJR066W, strain TOR1, stronger effect = lower value 0.935
active: locus YCL029C, strain bik1, stronger effect = lower value 0.887 | locus YDL185W, strain tfp1, stronger effect = lower value 0.816 | locus YDR101C, strain arx1, stronger effect = lower value 0.903 | locus YDR318W, strain mcm21, stronger effect = lower value 0.893 | locus YDR388W, stronger effect = lower value 0.923 | locus YDR502C, strain sam2, stronger effect = lower value 0.91 | locus YER155C, strain BEM2, stronger effect = lower value 0.891 | locus YGL078C, strain dbp3, stronger effect = lower value 0.806 | locus YHR079C, strain IRE1 (second series), stronger effect = lower value 0.865 | locus YHR094C, strain hxt1, stronger effect = lower value 0.9 | locus YHR200W, strain rpn10, stronger effect = lower value 0.91 | locus YIL125W, strain kgd1, stronger effect = lower value 0.787 | locus YIR030C, strain dcg1, stronger effect = lower value 0.899 | locus YJL168C, strain set2, stronger effect = lower value 0.915
